# Screening results: PubChem BioAssay, Center for Chemical Genomics, University of Michigan
# The sample as a whole holds a higher share of hits than the screen did.
# Dicer processing: inhibitors of Dicer pre-microRNA processing, primary screen, biochemical, cat-ELCCA, chemiluminescence; 47,000 tested, 6% active; z-score at 25 µM; Endoribonuclease Dicer (Homo sapiens), Q9UPY3; cat-ELCCA pre-miR-21 Dicer processing; active compounds read high; in the data active means z-score above about 3, passing the limit was not always enough;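 further: plate controls were vehicle for no effect and no enzyme for full effect; higher signal means more uncleaved substrate so more Dicer inhibition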
# Target sequence (Q9UPY3 whole entry, looked up): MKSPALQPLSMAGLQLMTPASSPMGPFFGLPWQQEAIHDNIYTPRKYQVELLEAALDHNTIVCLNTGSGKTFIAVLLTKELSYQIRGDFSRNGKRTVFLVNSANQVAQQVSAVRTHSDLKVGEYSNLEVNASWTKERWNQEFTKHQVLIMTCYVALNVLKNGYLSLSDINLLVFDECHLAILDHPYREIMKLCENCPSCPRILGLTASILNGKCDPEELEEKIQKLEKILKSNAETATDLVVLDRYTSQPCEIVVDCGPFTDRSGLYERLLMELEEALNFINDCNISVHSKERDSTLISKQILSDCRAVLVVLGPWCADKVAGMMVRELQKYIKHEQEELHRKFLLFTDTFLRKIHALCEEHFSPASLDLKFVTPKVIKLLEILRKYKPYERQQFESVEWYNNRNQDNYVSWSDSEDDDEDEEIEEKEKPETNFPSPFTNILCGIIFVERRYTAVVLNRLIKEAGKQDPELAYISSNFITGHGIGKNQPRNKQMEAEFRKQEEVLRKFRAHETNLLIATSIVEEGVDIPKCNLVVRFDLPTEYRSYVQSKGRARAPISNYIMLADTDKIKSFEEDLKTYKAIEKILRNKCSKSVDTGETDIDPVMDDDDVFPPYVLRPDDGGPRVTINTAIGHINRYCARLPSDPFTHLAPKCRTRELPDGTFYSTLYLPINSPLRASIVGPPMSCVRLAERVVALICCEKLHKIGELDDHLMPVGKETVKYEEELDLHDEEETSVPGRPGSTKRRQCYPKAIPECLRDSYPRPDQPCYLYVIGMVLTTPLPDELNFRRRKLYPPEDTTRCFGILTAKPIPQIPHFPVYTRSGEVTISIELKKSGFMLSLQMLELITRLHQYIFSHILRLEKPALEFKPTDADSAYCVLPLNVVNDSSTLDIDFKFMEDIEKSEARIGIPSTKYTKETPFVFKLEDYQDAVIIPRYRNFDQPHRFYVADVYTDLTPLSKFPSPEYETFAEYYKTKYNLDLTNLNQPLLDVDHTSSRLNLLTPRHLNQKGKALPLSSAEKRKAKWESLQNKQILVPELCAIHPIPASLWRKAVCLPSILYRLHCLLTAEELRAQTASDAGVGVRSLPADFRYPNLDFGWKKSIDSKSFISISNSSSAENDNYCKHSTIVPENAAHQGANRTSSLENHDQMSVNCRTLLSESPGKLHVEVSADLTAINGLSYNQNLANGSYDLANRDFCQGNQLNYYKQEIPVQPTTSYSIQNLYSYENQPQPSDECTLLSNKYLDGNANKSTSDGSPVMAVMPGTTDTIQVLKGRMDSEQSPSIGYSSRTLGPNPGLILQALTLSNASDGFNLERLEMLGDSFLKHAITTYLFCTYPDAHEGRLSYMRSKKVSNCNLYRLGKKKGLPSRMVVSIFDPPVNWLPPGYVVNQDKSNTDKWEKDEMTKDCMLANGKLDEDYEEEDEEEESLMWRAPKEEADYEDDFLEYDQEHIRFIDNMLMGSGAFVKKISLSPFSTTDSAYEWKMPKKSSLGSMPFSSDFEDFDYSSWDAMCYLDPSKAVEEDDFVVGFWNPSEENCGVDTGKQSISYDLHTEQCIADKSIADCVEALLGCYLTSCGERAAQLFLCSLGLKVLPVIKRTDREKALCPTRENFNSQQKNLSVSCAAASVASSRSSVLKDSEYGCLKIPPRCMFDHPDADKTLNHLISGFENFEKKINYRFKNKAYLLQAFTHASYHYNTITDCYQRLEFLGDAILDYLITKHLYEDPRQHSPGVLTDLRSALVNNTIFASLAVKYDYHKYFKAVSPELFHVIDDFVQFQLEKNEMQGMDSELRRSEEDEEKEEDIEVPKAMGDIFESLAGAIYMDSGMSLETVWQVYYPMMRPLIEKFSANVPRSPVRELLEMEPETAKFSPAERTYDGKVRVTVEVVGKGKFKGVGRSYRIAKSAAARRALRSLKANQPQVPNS
# Starred values were filed as active, the others as inactive.
SMILES,Dicer processing
N#Cc1c(F)ccc(NC(=O)Nc2ccc(Cl)cc2)c1F,-0.58
NC(=Nc1ccccc1)SCc1ccc([N+](=O)[O-])cc1,-1.4
COc1ccc(Cl)cc1N1C(=O)c2ccncc2C1=O,2.9
Cc1c(Cc2ccccc2)c(=O)oc2cc(OS(C)(=O)=O)ccc12,-0.99
CCOCCOC(=O)C1=C(C)NC2=C(C(=O)CC(C)(C)C2)C1c1ccc(CC)cc1 (stereo not given),-0.52
COC(=O)c1ccc(C2Oc3ccccc3C3CC(c4ccccc4O)=NN32)cc1 (stereo not given),0.57
O=C(c1ccc2c(c1)OCCO2)c1ccccc1Br,-0.96
CCCN1C(=O)C2(/C(=C(/O)c3ccc(Cl)cc3)C(=O)C(=O)N2CCN(C)C)c2ccccc21 (stereo not given),0.65
COc1ccc(-c2nc(N(C)c3ccccc3)[nH]c(=O)c2C#N)cc1,-0.19
Cc1cc(C)cc(NC2OC(=O)c3ccccc32)c1 (stereo not given),0.94
CC(C)N(CCC#N)C(=O)Nc1ccc(F)cc1,0.09
COc1cc(/C=C/c2[nH]c(=O)[nH]c(=O)c2[N+](=O)[O-])ccc1OC(C)C,0.03
COc1ccccc1OCCN1CCN(C)CC1,4.8*
CN(C)/C=C(/Sc1nnc(C(F)(F)F)n1C)C(=O)c1ccc(Cl)cc1,-0.74
Cc1ccc(CSc2nc3ncccc3[nH]2)cc1,4.3*
N#Cc1nc(-c2ccc(Cl)cc2)oc1N1CCOCC1,3.7*
O=S(=O)(c1ccc2c(c1)Cc1cc(S(=O)(=O)N3CCOCC3)ccc1-2)N1CCOCC1,-0.46
COc1ccc(Nc2nnc3c4ccccc4c4ccccc4c3n2)cc1,-0.71
CCCCN1C(=O)C2(/C(=C(/O)c3ccc(C)cc3)C(=O)C(=O)N2CCCOC)c2ccccc21 (stereo not given),5.1*
COc1ccccc1-c1noc(CSc2nc(N)cc(=O)[nH]2)n1,2
O=C(c1cccnc1)N(c1ccc2oc(=O)sc2c1)S(=O)(=O)c1ccc(Cl)cc1,10*
COc1ccc(/C(O)=C2/C(=O)C(=O)N(CCN(C)C)C23C(=O)N(C)c2ccccc23)cc1 (stereo not given),1.9
Nc1nonc1C(=O)NCCNCc1ccncc1,-1.7
Nc1ccc(-c2nc3cc(N)ccc3n2-c2ccccc2)cc1,3.4*
CCOC(=O)C1=CS/C(=C2/C(=S)C(C)(C)Nc3c(OCC)cccc32)S1,3.7*
SMILES,Dicer processing
O=C(CC1(O)C(=O)N(Cc2ccccc2)c2ccc(Br)cc21)c1cccnc1 (stereo not given),2.6
O=C1c2c(O)cccc2Cc2cccc(O)c21,0.28
N/C(Cc1csc2ccccc12)=N\O,0.88
Cc1ccccc1-n1cc(C#N)c(=O)[nH]c1=O,0.27
O=c1c2c(nc(NCCCO)n1-c1ccccc1)-c1ccccc1CC21CCCC1,0.32
C=CCn1c(COc2ccc(Cl)cc2C)n[nH]c1=S,-1.3
CC(=O)COc1nc2c(c(-c3ccco3)c1C#N)CCc1ccccc1-2,243
Cc1c(S(=O)(=O)Nc2ccc3[nH]ccc3c2)sc2ccc(Cl)cc12,3.5*
Cn1nnc(-c2cc(Cl)cc(Cl)c2)n1,0.97
Cc1ccc(-c2csc(NC3OC(=O)c4ccccc43)n2)cc1C (stereo not given),2.7
CCn1c(NCc2ccc(N(C)C)cc2)nc2ccccc21,-0.31
Cc1cc(O)ccc1Nc1nc(-c2cccnc2)cs1,1.9
CCCC(Nc1ncnc2ccccc12)C(=O)O (stereo not given),0.39
Oc1ccccc1-c1nc(-c2ccccc2)no1,0.04
CCCC(=O)N(c1ccc2oc(=O)sc2c1)S(=O)(=O)c1ccc(C(=O)O)cc1,-0.07
CC1CCc2c(sc3nnn(CC(=O)N4CCCC4)c(=O)c23)C1 (stereo not given),-0.75
Cc1cc(Nc2ccccc2C)c2cccc(C)c2n1,-1.1
COc1ccc(C2NC(=O)c3ccccc3N2)cc1O (stereo not given),1.3
CC(C)(O)C#Cc1ccc(C2NCCS2)cc1 (stereo not given),259*
NC(=S)SC(CC(=O)c1ccccc1)c1ccsc1 (stereo not given),-1.5
COc1ccc(C2Nc3ccccc3-c3cc(C)nn32)cc1OC (stereo not given),3
Cc1cc(-c2ccccc2)cc(-c2ccccc2)[o+]1,0.56
COc1ccc2nc(C3C(=O)c4ccccc4C3=O)ccc2c1,0.25
Cc1ccc(S(=O)(=O)Nc2nc(-c3ccc(C)c(Cl)c3)c(C)s2)cc1,3.3*
c1ccc2c(c1)nc1n2CN(Cc2ccc3c(c2)OCO3)CN1,3.5*
SMILES,Dicer processing
COc1ccc(-c2c(N)nc(-c3ccc(Cl)cc3)nc2SC)cc1,1.3
C=CCOC(=O)c1sc(N2C(=O)c3oc4ccc(C)cc4c(=O)c3C2c2ccc(O)cc2)nc1C (stereo not given),3.3*
CC1CC(=O)Nc2ccccc2N1C(=O)CCC(=O)O (stereo not given),-1.8
CCn1c2c(c(=O)[nH]c1=O)C(c1ccsc1)C1=C(N2)c2ccccc2C1=O (stereo not given),2.1
Cc1sc2ncnc(Oc3ccc4ccccc4c3)c2c1C,-1.1
COC(=O)Cc1nc(NC(=O)c2nc(-c3ccccc3)oc2C)sc1C,0.09
CNC(=O)Nc1c(C)n(C)n(-c2ccccc2)c1=O,-0.67
Cc1ccc(C(C)C)c(OCCN2C(=O)C(=O)c3cc(C)ccc32)c1,-0.65
CCOC1c2ccccc2NC(c2ccccc2)C1(C)C (stereo not given),-0.08
CSc1nnc(SCc2nc(-c3ccc([N+](=O)[O-])cc3)cs2)s1,0.44
O=C(NCc1ccc(S(=O)(=O)Nc2ccc(I)cc2F)s1)c1ccccc1,1.5
Cc1ccc(N2CCn3c2nc2c3c(=O)n(CC(=O)O)c(=O)n2C)cc1,0.75
Fc1ccc(OCc2nn3c(Cc4ccccc4)nnc3s2)cc1,-0.8
Cc1ccc(S(=O)(=O)Nc2ccc(N(C)S(=O)(=O)c3ccc(C)cc3)cc2)cc1,0.4
CCc1ccc(CN2CCN(S(C)(=O)=O)CC2)cc1,3.7*
CCOc1cccc2c1N(C(C)=O)C(C)(C)C(=S)C2=C1SC(C(=O)OC)=C(C(=O)OC)S1,0.96
C=CCOc1cc(=O)[nH]c2ccccc12,4.7*
O=C1C2C3c4ccccc4C(c4ccccc43)C2C(=O)N1CCO (stereo not given),4.6*
CCN(CC)c1ccc(/C=C2\N=C(SC)SC2=O)cc1,0.8
CCOC(=O)C1(C(=O)OCC)CCC(=NO)CC1,0.6
Cc1ccc(C(=O)/C=C/Nc2ccc(Cl)cc2)cc1,1.3
Cc1ccn2c(=O)c(NC(=O)c3ccccc3)cnc2c1,-0.05
CCOC(=O)CSc1cc(-n2cccc2)c(Cl)cc1[N+](=O)[O-],-7.5
Cc1ccc(C2Oc3ccccc3C3CC(c4ccncc4)=NN32)cc1 (stereo not given),-0.49
COc1cc(/C=N/Nc2nc3c(c(=O)n(Cc4ccccc4)c(=O)n3C)n2C)ccc1O,-0.04
SMILES,Dicer processing
O=C1OC(C(F)(F)F)N=C1c1ccccc1 (stereo not given),0.06
COC(=O)Cn1c(=O)oc2ccc(C)cc21,3.7*
CCOCC(=O)Nc1cc(C)on1,3.1*
CC1SC(c2cccnc2)N(c2ccc(F)cc2F)C1=O (stereo not given),2.9
O=C1CCC(=O)N1CNc1c(F)cccc1F,0.95
CCCCC(=O)Nc1nc2ccc(S(C)(=O)=O)cc2s1,1.5
Cc1cccc(C)c1NC(=O)NCCCO,1.1
Nc1cccc(-c2nnc(-c3ccco3)o2)c1,-0.52
